From PubChem BioAssay AID743446 (Broad Institute, 2014) come the findings set out here.

Each structure is given as a SMILES string. Entries with a potency or affinity are not part of this list. Activity calls are given as the source filed them. How the calls were made is not given here.

The nature of the test: viability loss in HEK293 cells – cell-based, plate reader, cherry-picked samples, cytotoxicity control, dose response (AID 743446). The note with it: hits give low values; at 26 µM unless noted.
Take `COc1ccc(-c2cc3nc(CCl)[nH]c(=O)c3s2)cc1`: the max activity was -60.9% (inactive). As for `O=C(Nc1ccc(N2CCN(C(=O)c3ccc(Cl)cc3)CC2)cc1)c1cc2ccccc2o1`, the figure is 21.1% [at 0.05 µM] (inactive); as for `Cc1cc(-c2nc3cc(F)ccc3s2)ccc1N`, 28.1% [at 1.6 µM] (inactive).

As to `COCCn1c(C)cc(C(=O)CSc2nnnn2C2CCCC2)c1C`, the max activity was 21% (inactive).

With `CC(=O)N1CCCC(c2cc(C(=O)Nc3ccccc3)no2)C1` (stereo not drawn), the max activity was -27% [at 12 µM] (inactive). As for `CCOc1ccc(C(=O)Nc2cccc(C(=O)O)c2C)cc1Cl`, the figure is 26.7% (inactive). With `Cc1ccc(C(=O)NC2CCCCCCC2)c(Cl)c1`, the max activity is -18.7% [at 0.38 µM] (inactive). As for `N#C[C@@H]1[C@H](c2ccc(C#Cc3cccc(F)c3)cc2)[C@@H](CO)N1C(=O)C1CCC1`, the figure is 22.1% [at 12 µM] (inactive); as for `CCCCn1nnnc1C(c1cc2ccccc2o1)N1CCN(c2ccncc2)CC1` (stereo not drawn), 11.8% (inactive); as for `CC(=O)c1ccc(NC(=O)c2noc3c2CCC3)cc1`, 12.6% [at 0.1 µM] (inactive). With `O=C(Nc1ccc(N2CCOCC2)c(S(=O)(=O)Nc2ccccc2Cl)c1)c1ccc(F)cc1`, the max activity was -18.2% [at 0.1 µM] (inactive). As for `Cc1ccc(-c2cc(C(=O)N3CCOCC3)no2)cc1`, the figure is -12% [at 6 µM] (inactive); as for `CO[C@H]1CN(C)C(=O)c2ccc(NC(=O)c3ccc(-c4ccccc4)cc3)cc2OC[C@@H](C)NC[C@@H]1C`, 20.6% [at 0.8 µM] (inactive). As for `Cc1cccn2c(CNCC3(c4ccccc4)CCCC3)c(C(=O)N3CCOCC3)nc12`, the figure is 13.8% [at 3 µM] (inactive); as for `O=C(COc1ccc2ccccc2c1)Nc1nccs1`, 38.6% [at 0.195 µM] (inactive). As for `O=C1OCCC1Sc1nnc(-c2ccc(Cl)cc2Cl)o1` (stereo not drawn), the figure is 7.96% [at 0.8 µM] (inactive). As for `Cc1ccc(S(=O)(=O)N2[C@@H](CO)CO[C@H]2CC(=O)OCc2ccccc2)cc1`, the max activity was 42.9% [at 12 µM] (inactive). For `Cc1ccc(-c2noc(-c3cccs3)n2)cc1`, the max activity was 22.5% [at 12 µM] (inactive). As for `C[C@@H]1CN([C@@H](C)CO)C(=O)c2cccc(NC(=O)Nc3ccc(C(F)(F)F)cc3)c2O[C@H]1CN(C)C(=O)Nc1cccc2ccccc12`, the figure is 14.8% [at 6 µM] (inactive). As for `CN(C)c1ccc(C2NC(=O)c3ccccc3N2)cc1` (stereo not drawn), the figure is 20.5% [at 0.1 µM] (inactive); as for `O=C(CN1C(=O)c2ccccc2S1(=O)=O)c1ccc(F)cc1`, 63.1% (inactive); as for `CC(C)N(C(=O)Nc1ccc2nsnc2c1)C(C)C`, 12.5% (inactive).

Take `C[C@H](CO)N1C[C@H](C)[C@H](CN(C)C(=O)Nc2ccc3c(c2)OCO3)OCCCC[C@H](C)Oc2ccc(NC(=O)NC3CCCCC3)cc2C1=O`: the max activity was -16.6% (inactive). As for `Cn1c(=O)c2cc(NC(=O)NCc3ccccc3)ccc2n1C/C=C/c1ccccc1`, the figure is 34.9% [at 1.6 µM] (inactive); as for `CO[C@@H]1CN(C)C(=O)c2cc(NC(C)=O)ccc2OC[C@@H](C)N(Cc2ccc(F)cc2)C[C@@H]1C`, 59.8% [at 0.05 µM] (inactive). As for `Cc1ccc(C(=O)CN2C(=O)c3ccccc3S2(=O)=O)cc1`, the figure is 11.6% [at 3 µM] (inactive); as for `COCCOc1cc(NCc2ccccc2)c2ncn(C(C)C)c2c1`, -9.83% [at 0.1 µM] (inactive); as for `CCc1ccc2ncc(S(=O)(=O)c3ccc(C)c(C)c3)c(N3CCCC3)c2c1`, 19.3% [at 0.38 µM] (inactive). With `COc1ccc2sc(NC(=O)c3ccco3)nc2c1`, the max activity is 18.6% [at 0.05 µM] (inactive). As for `CCOC(=O)c1sc(NC(=O)Nc2ccccc2F)nc1C`, the figure is -21.8% [at 0.05 µM] (inactive); as for `COCC(=O)N[C@@H]1CC[C@@H](CC(=O)NCc2ccccc2OC)O[C@@H]1CO`, -9.61% [at 0.05 µM] (inactive). `c1ccc(-n2nnc3c(N4CCOCC4)ncnc32)cc1`: the max activity is 32.3% [at 0.8 µM] (inactive).

In the case of `Cc1ccoc1C(=O)Nc1ccc2ccccc2c1`, the max activity is -16.8% [at 0.1 µM] (inactive). In the case of `CCOc1ccc(-c2cnc3ccccc3n2)cc1`, the max activity was 16.5% [at 0.38 µM] (inactive). As for `CN(C)c1ccc(NC(=O)c2cnsn2)cc1`, the figure is -9.61% [at 12 µM] (inactive); as for `CCCC(=O)N1CCCC(c2cc(C(=O)Nc3ccccc3)no2)C1` (stereo not drawn), -23.2% [at 0.05 µM] (inactive). As for `COc1ccc(NC(=O)N(C)C[C@@H]2OCCCC[C@H](C)Oc3ccc(NC(=O)NC4CCCCC4)cc3C(=O)N([C@H](C)CO)C[C@@H]2C)cc1`, the figure is 7.92% [at 0.195 µM] (inactive); as for `CC[C@H](CO)Oc1cc(NCc2ccc(Cl)c(Cl)c2)c2ncn(C(C)C)c2c1`, 27.3% [at 0.05 µM] (inactive).
